# Test results taken from publication PMC9574860, “Chemical Toolkit for PARK7: Potent, Selective, and High-Throughput” (Journal of Medicinal Chemistry, 2022).
# About 400 (5.1%) of roughly 7,900 compounds showed an effect of 50% or more. What follows is part of a selection rich in strong results, with near analogues and random picks from the rest.
# Molecular target: Parkinson's disease protein 7 (PARK7/DJ1) (human, UniProt Q99497)
# Assay: primary screen, percent inhibition; read as competition with a fluorescent probe by fluorescence polarization; higher = more effect of the substance
# Settings: 100 µM
# Summary of the method: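 Covalent fragments at 100 μM final were incubated 2 h with 0.2 μM PARK7, then 20 nM probe JYQ-107 added for a further 2 h. Fluorescence polarization read at 480/520 nm; relative FP loss versus reference controls gave remaining enzyme activity.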
# Chain of Parkinson's disease protein 7 (PARK7/DJ1) (Q99497 whole entry, looked up): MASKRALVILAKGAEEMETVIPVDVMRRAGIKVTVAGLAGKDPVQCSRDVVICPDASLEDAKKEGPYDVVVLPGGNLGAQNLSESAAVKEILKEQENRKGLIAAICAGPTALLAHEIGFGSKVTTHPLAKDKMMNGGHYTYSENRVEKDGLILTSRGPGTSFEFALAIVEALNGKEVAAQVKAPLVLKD
row,Compound,Inhibition %
1,Cc1ccc(NC(=O)CCl)cc1I,81.5%
2,CCc1nc(C#N)cc(NC2CSC2)n1,-3.02%
3,CN(Cc1cccc(Cl)c1)C(=O)CCl,49.6%
4,C=CC(=O)N1CCCc2c1nc[nH]c2=O,20.2%
5,O=C(CCl)NCc1ccc(Cl)s1,15.9%
6,O=C(CCl)N1CCNCC1.O=C(O)C(F)(F)F,7.16%
7,CSc1ccc(CN(C)C(=O)CCl)cc1,14.4%
8,Cn1cc(C(=O)CCl)nn1,3.33%
9,Cc1noc(C2CCN(Cc3cc(C#N)n(C)c3)C2)n1 (stereo not drawn),6.79%
10,O=C(NCc1ccc(Cl)cc1)n1ccnc1,-1.68%
11,CC(c1ccc(F)cc1)N(C)C(=O)Cn1cnc(C#N)n1 (stereo not drawn),11.3%
12,N#CC(=Cc1ccco1)C(=O)Nc1nnc(C(F)F)s1,4.49%
13,CCc1cc(S(=O)(=O)n2ccnc2)ccc1OC,7.72%
14,O=C(Cc1ccc2c(c1)COC2)Nc1cccc(S(=O)(=O)F)c1,97.6%
15,CN1CCCN(C(=O)c2ccc(S(=O)(=O)F)cc2)c2ccccc21,17.9%
16,O=C(CCl)Nc1ccccc1C(=O)Nc1ccccc1,10.5%
17,Cn1ncnc1NS(=O)(=O)c1ccc(S(=O)(=O)F)cc1,5.71%
18,Cc1nn(-c2ccccc2)c(C)c1C=C(C#N)C(=O)O,6.36%
19,O=C(CCl)N(Cc1ccco1)CC(F)(F)F,11.9%
20,Cn1ncc(C(F)(F)F)c1B1OC(C)(C)C(C)(C)O1,8.08%
21,CC(=O)c1ccc(F)c(B2OC(C)(C)C(C)(C)O2)c1,5.97%
22,Cc1ccc2cccc(OC(=O)N(C)C)c2n1,5.34%

row,Compound,Inhibition %
1,CN(Cc1ccc(Cl)cc1)C(=O)CCl,48.5%
2,CN(Cc1ccc(Br)cc1)C(=O)CCl,52.8%
3,C=CC(=O)N(C)C1C(C)CCCC1C (stereo not drawn),5.45%
4,CCc1nc(C)cn1S(=O)(=O)c1cc(Cl)ccc1OC,5.69%
5,C=CC(=O)NCCN1C(=O)CNC1=O,12.9%
6,Sc1ccc(Cl)nn1,53.5%
7,C=CC(=O)N1CC(C(C)C)c2ccccc21 (stereo not drawn),5.57%
8,Cc1ccc(CNC(=O)CCl)cc1,1%
9,C=CC(=O)Nc1cnn(COC)c1,17.1%
10,O=C(CCl)c1ccc2[nH]c(=O)oc2c1,2.68%
11,O=C1SCCN1CN1CCN(c2ccccc2F)CC1,3.81%
12,C=CC(=O)N1CCC(OCC2CC2)CC1,-0.254%
13,O=C(CCl)N1CCC(C(=O)N2CCCCCC2)CC1,15.1%
14,COc1ccc2cc(CN(C)C(=O)CCl)ccc2c1,8%
15,O=C(CCl)c1sccc1Cl,94.4%
16,O=C(CCl)Nc1ccc(Cl)c(Cl)c1,63%
17,CC(=O)NCc1ccc(S(=O)(=O)F)cc1,32.8%
18,Cc1cc(=O)oc2cc(OCC3CO3)ccc12 (stereo not drawn),7.44%
19,C=CC(=O)N1CCN2CCOCC2C1 (stereo not drawn),8.35%
20,CC1(C)OB(c2ccc(N)c(O)c2)OC1(C)C,92.7%
21,CN(CCC1CCOCC1)c1nc2ccccn2c1C#N,5.08%
22,CCN(CC)CCn1c(S)nc2ccccc2c1=O,4.52%

row,Compound,Inhibition %
1,CC1(C(=O)Nc2cccc(S(=O)(=O)F)c2)CCCC1,97.7%
2,CCCN1CCN(c2oc(-c3ccco3)nc2C#N)CC1,9.64%
3,C=CC(=O)N1CCN(c2ccccc2F)CC1,7.53%
4,Cc1ccc(Oc2ccccc2NC(=O)CCl)cc1,2.56%
5,NC(=O)c1ccsc1NC(=O)CCl,84.7%
6,CCN(Cc1ccc(Cl)s1)C(=O)CCl,9.61%
7,CN(C)c1nccc(CNCc2ccc(B(O)O)cc2)n1,-0.514%
8,C=CC(=O)N(C)Cc1cnc(N(C)C)nc1,5.02%
9,Cc1nn(C)c(Cl)c1C=CC(=O)N1CCC(N)C1.Cl (stereo not drawn),17.1%
10,O=C(CCl)Nc1ccon1,14.8%
11,C=CC(=O)N1CCc2c(F)cccc2C1,6.26%
12,O=C(c1cccs1)N1CCC(S(=O)(=O)F)CC1,10.8%
13,C=CC(=O)N1CCCC1C (stereo not drawn),7.71%
14,CCN1CCN(c2oc(C3CC3)nc2C#N)CC1,1.62%
15,O=C(CCl)Nc1cccc(NC(=O)c2ccccc2)c1,7.84%
16,C=CC(=O)NC1CC(NC(=O)C2CCC2)C1 (stereo not drawn),7.98%
17,Cc1cc(C(=O)CCl)c(C)n1-c1ccc(F)cn1,5.68%
18,C=CC(=O)Nc1cccc(C(F)F)c1,6.09%
19,O=C(CCl)c1cc(F)ccc1O,38.8%
20,C=CC(=O)NC1CCN(c2cnn(C)c2)C1 (stereo not drawn),33.9%
21,CN(Cc1ccccc1Br)C(=O)CCl,93.9%
22,COCC(=O)Nc1ccc(S(=O)(=O)F)cc1,13.6%

row,Compound,Inhibition %
1,N#Cc1ccncc1C(=O)O,12.3%
2,O=C(CCl)Nc1cc(C(F)(F)F)ccc1Cl,4.72%
3,N#Cc1nc(N2CCCC(N3CCNC3=O)C2)ccc1Cl (stereo not drawn),1.45%
4,O=C(CN1C(=O)CCC1=O)Nc1cccc(Cl)c1,7.52%
5,O=C(CCl)Nc1ccc([N+](=O)[O-])cc1,32.8%
6,Sc1nc2ccccc2nc1S,8.25%
7,Cl.O=C(CCl)NCC(c1ccccc1Cl)N1CCCC1 (stereo not drawn),3.25%
8,O=C(CCl)Nc1ccc(F)c(Cl)c1,21.3%
9,CCN(Cc1ccc2c(c1)OCCO2)C(=O)CCl,17.9%
10,O=C(CCl)COc1ccc(Cl)cc1,97.8%
11,C=CC(=O)NCC1CCC2(CCCC2)O1 (stereo not drawn),4.84%
12,ClCCCn1cccn1,5.21%
13,N#Cc1ccc(N2CCCC(C(N)=O)C2)cn1 (stereo not drawn),6.47%
14,O=C1OCCC1N1CCN(C(=O)c2cccc(F)c2)CC1 (stereo not drawn),8.98%
15,COc1nc(C)ccc1C(=O)Nc1cccc(S(=O)(=O)F)c1,11.7%
16,Cc1c(C#N)c(NC(=O)CCl)n(C2CCCCC2)c1C,15.6%
17,CNC(=O)n1ccnc1,75.1%
18,C=CC(=O)Nc1ccc2c(c1)CCC(C)(C)O2,6.26%
19,CN(Cc1cc(Br)cs1)C(=O)CCl,42.9%
20,O=C(CCl)N1c2ccccc2Sc2ccccc21,1.08%
21,O=S(=O)(F)c1ccc(S(=O)(=O)Nc2nccs2)cc1,64%
22,CC1(C)OB(c2ccc3cc(N)ccc3c2)OC1(C)C,87.8%

row,Compound,Inhibition %
1,Sc1ccc(-c2ccco2)nn1,57.3%
2,Cc1ccccc1CCNC(=O)CCl,8.29%
3,C=CC(=O)NC1CSC1(C)C (stereo not drawn),6.84%
4,N#Cc1nccn1Cc1ccc(F)cc1F,68.3%
5,Cc1cccnc1S,12.6%
6,COCCCS(=O)(=O)N1CCC(Cl)CC1,7.37%
7,CC1(C)OB(c2ccc(F)cc2[N+](=O)[O-])OC1(C)C,3.67%
8,O=C(CCl)N1CC=C(c2c[nH]c3ccccc23)CC1,51.5%
9,C=CC(=O)Nc1c(C)nn(CC)c1C,2.74%
10,C=CC(=O)Nc1ccc(S(=O)(=O)N2CCCC2)cc1,8.4%
11,COc1ccc(CCNC(=O)n2ccnc2)cc1OC,10.3%
12,O=S(=O)(C=Cc1ccccc1)Nc1ccc(F)cn1,6.27%
13,Cn1cnc(NS(=O)(=O)c2ccc(S(=O)(=O)F)cc2)n1,5.05%
14,O=C1CC2(CCN(Cc3ccc(Cl)cc3Cl)CC2)N1,-1.16%
15,CN(Cc1cccc(C(F)(F)F)c1)C(=O)CCl,37.1%
16,Cl.O=C(CCl)N1CCN(c2cnccn2)CC1,55.6%
17,CC1(C)OB(c2cc(-c3ccccc3)co2)OC1(C)C,85.9%
18,O=C(Nc1ccc2c(c1)COC2)c1cccnc1S,2.52%
19,N#CC(=Cc1ccc(F)cc1)C(=O)O,2.9%
20,Cc1cc(C(=O)CCl)c(C)n1-c1nccs1,4.37%
21,C=CC(=O)Nc1cnn(C(C)C)c1C1CC1,10.5%
22,COC1CCN(c2nc(C#N)c(Cl)s2)CC1,7.16%

row,Compound,Inhibition %
1,COc1cc(C)c(C)cc1S(=O)(=O)n1cnc(C)c1,6.69%
2,CC(c1ccccc1)N(C)C(=O)CCl (stereo not drawn),98.5%
3,CN(CCN1C(=O)CCC1=O)Cc1nc2c(s1)CCCC2,9.47%
4,N#Cc1cc(N2CC(O)CC2c2cccc(F)c2)ccn1 (stereo not drawn),12.9%
5,C=CC(=O)Nc1cnn2ccccc12,97%
6,N#Cc1cc(Cl)ccn1,52.6%
7,O=C(NCC1CCCC1)n1ccnc1,40.7%
8,C=CC(=O)N1CCC2(CCOCC2)CC1,5.66%
9,O=C(CCl)c1ccc(N2CCOC2=O)cc1,24.5%
10,CCCn1nc2c(cc1=O)CN(C1CC(C)OC1=O)CC2 (stereo not drawn),86.8%
11,O=C(CCl)c1ccc(F)cc1,32.3%
12,O=C1OCCC1N1CCOC(c2ccc(Cl)cc2)C1 (stereo not drawn),7.62%
13,Cc1c(NC(=O)CCl)cccc1[N+](=O)[O-],8.38%
14,C=CC(=O)NC1CCCN(c2ncccn2)C1 (stereo not drawn),4.88%
15,O=C(CCl)Nc1ccc(N2CCCCCC2)cc1,99.5%
16,N#Cc1ccc(NC(=O)CCl)cc1Cl,29.1%
17,C=CC(=O)N1CC(Cc2cccs2)C1,12.5%
18,C=CC(=O)Nc1ccccc1,3.57%
19,C=CC(=O)N(C)CC(=O)N1c2ccccc2NC(=O)CC1C (stereo not drawn),1.23%
20,O=C(CCl)c1ccc(Cl)s1,94.6%
21,N#CN(CCn1cncn1)c1ccccc1,6.47%
22,Nc1ncnc2c1ncn2CCCCl,2.3%
